In PubChem BioAssay (NCATS):
Results filed as inconclusive are left out. The source made the active and inactive calls. Unless noted, calls follow the shape of the dose curve; as a rule, active = well fitted curve in the direction sought with a large enough effect; inconclusive = small, poorly fitted or top-dose-only effect, or another doubt; inactive = no such curve, though single readings can be large; an effect the other way counts as inactive or inconclusive.

Tests used:
[1] = qHTS profiling of the MIPE4 collection as inhibitors of Plasmodium falciparum (DD2) proliferation (AID 743345; call rule not given here); conditions: P. falciparum Dd2 in erythrocytes, SYBR Green DNA, 72 h; at 28.5 µM (top of the series) unless noted
Method in brief: (§1)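 Parasite DNA was quantified by SYBR Green I fluorescence (ex 485, em 535 nm) after overnight lysis in saponin/Triton buffer at room temperature. Cultures at 0.3% parasitemia and 2.5% hematocrit were first exposed to compound for 72 h at 37 C; signals were normalised to artemisinin (0.29 uM) and vehicle wells.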

[2] = qHTS profiling of the MIPE4 collection as inhibitors of Plasmodium falciparum (DD2) proliferation (Rep 2) (AID 743346; call rule not given here); conditions: P. falciparum Dd2 in erythrocytes, SYBR Green DNA, 72 h; at 28.5 µM (top of the series) unless noted
Method in brief: as §1

[3] = qHTS profiling of the MIPE4 collection as inhibitors of Plasmodium falciparum (HB3) proliferation (AID 743347; call rule not given here;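 also: plate controls were DMSO vehicle wells for no effect and artemisinin wells for full effect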); conditions: P. falciparum HB3 in erythrocytes, SYBR Green DNA, 72 h; at 28.5 µM (top of the series) unless noted
Method in brief: as §1

[4] = High-throughput drug toxicity screening in the BPDCN cell line Gen2.2 (AID 1224824; call rule not given here;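 also: cells exposed to compounds for 48 h before reading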); conditions: Gen2.2 BPDCN cells; at 45.8 µM (top of the series) unless noted
Method in brief: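 Readout is ATP luminescence from Gen2.2 cells after two days of drug exposure in serum-containing medium at 37 °C. Values express percent activity, with vehicle defining full signal and 9.2 uM bortezomib defining zero.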

[5] = High-throughput drug toxicity screening in the BPDCN cell line Cal-1 (AID 1224825; call rule not given here); conditions: Cal-1 BPDCN cell viability, qHTS; at 45.8 µM (top of the series) unless noted
Method in brief: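 Percent activity derived from CellTiter-Glo luminescence, scaling DMSO to 100% and 9.2 uM final bortezomib to 0%. BPDCN Cal-1 cells (500/well, RPMI plus 10% FBS) incubated with compounds 48 hours at 37C before reading.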

[6] = qHTS assay for measurement of the activity of small molecule inhibitors on Zika virus induced Caspase-3 activity in human iPSC derived neural progenitor cells (hNPCs) (AID 1224857); also: nearly all actives have a fitted effect of over 65% in size; also: potency is read from the fitted curve at half-maximal effect
Method in brief: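 Values are percent inhibition of virus-induced caspase-3/7 signal, scaled between uninfected cells and ZIKV-infected cells. Infection used 2 FFU/cell for 6 h after 1 h compound exposure.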

[7] = qHTS assay for measurement of the activity of small molecule inhibitors on Zika virus induced Caspase-3 activity in human astrocytoma cells (AID 1224859); also: potency is read from the fitted curve at half-maximal effect
Method in brief: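 Compound added 1 h pre-infection; ZIKV 2 FFU/cell on SNB-19 cells, 6 h, 37 C/5% CO2. Caspase-Glo 3/7 luminescence; values as % inhibition of ZIKV-induced caspase activity.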

[8] = qHTS Screen of the MIPE 4.0 Collection Against Ewings Sarcoma (RDES) (AID 1259252); also: nearly all actives have a fitted effect of over 35% in size; also: potency is read from the fitted curve at half-maximal effect
Method in brief: (§2)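 CellTiter-Glo luminescence after 48 h compound exposure (titration) gave viability; percent activity used DMSO-treated cells as no inhibition and medium-only wells as full inhibition. Cells grown in RPMI/5% FBS, dosed 4 h post-seeding.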

[9] = qHTS Screen of the MIPE 4.0 Collection Against Ewings Sarcoma (TC71) (AID 1259253); also: nearly all actives have a fitted effect of over 40% in size; also: potency is read from the fitted curve at half-maximal effect
Method in brief: as §2

[10] = qHTS Screen of the MIPE 4.0 Collection Against Ewings Sarcoma (EW8) (AID 1259255); also: nearly all actives have a fitted effect of over 35% in size; also: potency is read from the fitted curve at half-maximal effect;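 as to viability: 100% = DMSO-treated cells and 0% = medium-only wells without cells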
Method in brief: as §2

[11] = qHTS profiling of the MIPE4 collection as inhibitors of Plasmodium falciparum (3D7) proliferation (AID 743344; call rule not given here;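 also: scaled between DMSO vehicle wells and 0.29 µM artemisinin as full inhibition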); conditions: P. falciparum 3D7 in erythrocytes, SYBR Green DNA fluorescence, 72 h; at 28.5 µM (top of the series) unless noted
Method in brief: as §1

[12] = qHTS Assay for Identifying Gametocytocidal Compounds (AID 743244);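 also: % is scaled to controls: 0 for no effect and ±100 for the full control effect; actives lower the fluorescent signal which means gametocytes are killed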; conditions: P. falciparum 3D7 stage III-V gametocytes, alamarBlue, 72 h; max response: stronger effect = lower value
Method in brief: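 Stage III–V gametocytes of P. falciparum 3D7 were seeded at 20,000 cells/well onto pre-dispensed compounds. After 72 h, 37 °C, 5% CO2, alamarBlue was added for another 24 h.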

Compound	parasite growth remaining, % of DMSO control (lower = more inhibition) [1]	parasite growth, % of control (lower = inhibition) [2]	growth, % of control [3]	cell viability, % of control (lower = more cytotoxic) [4]	viability (% of control) [5]	Potency [6]	Potency [7]	Potency [8]	Potency [9]	Potency [10]	parasite growth, % of DMSO control [11]	max response [12]
CC[C@H]1OC(=O)[C@H](C)[C@@H](O[C@H]2C[C@@](C)(OC)[C@@H](O)[C@H](C)O2)[C@H](C)[C@@H](O[C@@H]2O[C@@H](C)C[C@H](N(C)C)[C@@H]2O)[C@](C)(O)C[C@@H](C)C(=O)[C@H](C)[C@@H](O)[C@]1(C)O	75%	47.1%	82.4%	73.8%	97%	inactive	inactive	inactive	inactive	inactive	–	–
OCCNC1CCCc2c1[nH]c1ccc(-c3ccccc3)cc21 (stereo unspecified)	15.7%	13.3%	3.72%	1.69%	0.798%	inactive	inactive	26.4 µM (active)	20.9 µM (active)	23.5 µM (active)	–	–
O=C(Nc1cc2cc[nH]c2cn1)c1ccccc1	88%	39.2%	75.4%	13.5%	8.25%	4.69 µM (active)	5.26 µM (active)	13.2 µM (active)	13.2 µM (active)	–	76.5%	–
COc1cc(CCc2cc(NC(=O)c3ccc(N4C[C@@H](C)N[C@@H](C)C4)cc3)n[nH]2)cc(OC)c1	66.7%	–	10.3%	14%	4.08%	inactive	inactive	18.7 µM (active)	16.6 µM (active)	–	50.5%	–
CC(=O)ON=C1C(c2c(O)[nH]c3cc(Br)ccc23)=Nc2ccccc21	–	6.05%	2.46%	129%	17.5%	inactive	inactive	2.96 µM (active)	9.35 µM (active)	7.43 µM (active)	–	–
C[C@H](NC(=O)[C@@H](O)c1cc(F)cc(F)c1)C(=O)N[C@@H]1C(=O)N(C)c2ccccc2-c2ccccc21	12.1%	27.7%	8.44%	165%	103%	inactive	inactive	inactive	20.9 µM (active)	inactive	–	–
COc1ccc(S(=O)(=O)Nc2cc(-c3c(O)ccc4ccccc34)c(O)c3ccccc23)cc1	94.7%	23.7%	49.9%	5.48%	3.97%	inactive	inactive	16.6 µM (active)	10.5 µM (active)	4.18 µM (active)	–	–
CCC[C@H]1C[C@H](C(=O)N[C@@H]([C@@H]2O[C@@H](SC)[C@@H](O)[C@@H](O)[C@@H]2O)[C@H](C)Cl)N(C)C1	36%	24.6%	25.3%	155%	128%	inactive	inactive	inactive	inactive	inactive	–	–
NC(=O)c1cccc(-c2cccc(OC(=O)NC3CCCCC3)c2)c1	–	–	94.2%	128%	91.7%	inactive	inactive	inactive	inactive	inactive	–	–
CS(=O)(=O)N1CCc2c(-c3cnc(N)nc3)nc(N3CCOCC3)nc21	9.76%	–	2.07%	10.4%	33.9%	inactive	inactive	0.105 µM (active)	0.59 µM (active)	–	5.02%	–
Cc1ccccc1C(=O)Nc1ccc(C(=O)N2CCCC(O)c3cc(Cl)ccc32)c(C)c1 (stereo unspecified)	75.6%	46%	24.6%	129%	104%	inactive	inactive	inactive	inactive	–	22.8%	1.39% (inactive)
Cc1cc(-c2nnc3n2CCCCC3)c(C)n1-c1ccccc1	36.9%	26.6%	16.4%	229%	98.4%	inactive	inactive	inactive	inactive	inactive	–	–
c1cc(CN2CCCNCCNCCCNCC2)ccc1CN1CCCNCCNCCCNCC1	96.2%	74%	88.5%	133%	120%	inactive	inactive	inactive	inactive	–	91.4%	–
CCC(C(=O)O)C1CCC(C)C(C(C)C(O)C(C)C(=O)C(CC)C2OC3(C=CC(O)[C@@]4(CC[C@](C)(C5CC[C@@](O)(CC)C(C)O5)O4)O3)C(C)CC2C)O1 (stereo partly specified)	–	–	16.9%	16%	12.3%	inactive	inactive	1.18 µM (active)	1.48 µM (active)	0.833 µM (active)	–	–
O=C(C=CC=Cc1ccc2c(c1)OCO2)N1CCCCC1	15.8%	123%	95%	122%	101%	14.8 µM (active)	10.5 µM (active)	inactive	inactive	–	87.5%	–
O=C1NC(O)CCN1[C@@H]1O[C@H](CO)[C@H](O)[C@H]1O (stereo partly specified)	97.8%	109%	59.2%	105%	115%	inactive	inactive	inactive	inactive	–	98.9%	–
OC[C@H]1OC(O)C[C@@H](O)[C@H]1O (stereo partly specified)	–	–	86.6%	118%	115%	inactive	inactive	inactive	inactive	inactive	–	–
O=S(=O)(O)CCSSCCS(=O)(=O)O	–	69.9%	76%	33.7%	35.3%	29.6 µM (active)	inactive	inactive	inactive	inactive	–	–
CC(=O)N1CCN(c2ccc(OCc3nn(C)c(C)c3-c3cccc4c(CCCOc5cccc6ccccc56)c(C(=O)O)n(Cc5cccnc5)c34)cc2)CC1	9.41%	10.7%	2.86%	36.4%	2.28%	inactive	inactive	0.332 µM (active)	1.18 µM (active)	3.72 µM (active)	–	–
CN1[C@H]2CC(OC(=O)[C@@H](CO)c3ccccc3)C[C@H]1[C@H]1O[C@H]12 (stereo partly specified)	–	–	107%	189% [at 23.2 µM]	107% [at 23.2 µM]	inactive	inactive	inactive	inactive	inactive	–	–
CC(C)c1cnn2c(NCc3ccccc3)cc(NCCCCCCN)nc12	12.1%	11.2%	2.16%	4.58%	3.93%	–	inactive	3.72 µM (active)	4.69 µM (active)	18.7 µM (active)	6.96%	–
C#CCC(Cc1cnc2nc(N)nc(N)c2n1)c1ccc(C(=O)N[C@@H](CCC(=O)O)C(=O)O)cc1 (stereo partly specified)	–	9.31%	18%	51.7%	36.9%	–	inactive	0.0372 µM (active)	0.0372 µM (active)	0.0372 µM (active)	21.7%	4% (inactive)
CC1=C(C(=O)Nc2cc3cn[nH]c3cc2F)C(c2ccc(Cl)cc2F)N=C(c2ccnc(Cl)c2)N1 (stereo unspecified)	36.2%	21.1%	10.9%	4.15%	3.35%	–	inactive	18.7 µM (active)	14.8 µM (active)	26.4 µM (active)	13.2%	–
O=C(CCCCCCC(=O)Nc1cccnc1)NO	7.37%	7.99%	4.47%	20.5%	10.1%	–	inactive	2.96 µM (active)	5.26 µM (active)	2.64 µM (active)	–	–
CN(C)CC[C@H](c1ccc(Cl)cc1)c1ccccn1	57%	36.2%	95.2%	120%	98.4%	inactive	inactive	inactive	inactive	–	–	–
COc1cc(C)c(C=CC(C)=CC=CC(C)=CC(=O)O)c(C)c1C	–	85.9%	83.1%	336%	94.9%	inactive	inactive	inactive	inactive	–	85.8%	–
